# From the supplement of paper PMC8728848
# The full list was thinned out, with the strongest signals kept by preference.
# Tests used:
# Assay in all cases: glycan array binding signal (z-score within array); higher = stronger binding
# Settings in all cases: glycan notation: IUPAC condensed, linker removed; mutation: Y228A
# [1] = target: Fuc(a1-2)Gal(b1-3)GlcNAc(b1-3)[Gal(b1-4)GlcNAc(b1-6)]Gal(b1-4)Glc
# Method in brief: (§1)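 The binding signal is a Z-score computed within each array and averaged over linkers. Arrays of the same protein sequence at different concentrations or buffers were also averaged together. Data originate from 3228 arrays in the Consortium for Functional Glycomics database, kept only where the protein sequence was available.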
# [2] = target: Fuc(a1-2)Gal(b1-3)[Fuc(a1-4)]GlcNAc(b1-2)Man(a1-3)[Fuc(a1-2)Gal(b1-3)[Fuc(a1-4)]GlcNAc(b1-2)Man(a1-6)]Man(b1-4)GlcNAc(b1-4)[Fuc(a1-6)]GlcNAc(b1-4)[Fuc(a1-6)]GlcNAc
# Method in brief: as §1
# [3] = target: Fuc(a1-2)Gal(b1-4)GlcNAc(b1-2)Man(a1-3)[Fuc(a1-2)Gal(b1-4)GlcNAc(b1-2)Man(a1-6)]Man(b1-4)GlcNAc(b1-4)GlcNAc
# Method in brief: as §1
# [4] = target: Fuc(a1-2)Gal(b1-4)GlcNAc6S
# Method in brief: as §1
# [5] = target: Fuc(a1-2)Gal(b1-4)[Fuc(a1-3)]GlcNAc(b1-3)GalNAc
# Method in brief: as §1
# [6] = target: Fuc(a1-2)Gal6S(b1-4)Glc6S
# Method in brief: as §1
# [7] = target: Fuc(a1-2)[Gal(a1-3)]Gal(b1-4)[Fuc(a1-3)]Glc
# Method in brief: as §1
# [8] = target: Fuc(a1-2)[GalNAc(a1-3)]Gal(b1-3)GalNAc(a1-3)[Fuc(a1-2)]Gal(b1-4)GlcNAc
# Method in brief: as §1
# [9] = target: Fuc(a1-2)[GalNAc(a1-3)]Gal(b1-3)GlcNAc(b1-3)GalNAc
# Method in brief: as §1
# [10] = target: Fuc(a1-2)[GalNAc(a1-3)]Gal(b1-4)GlcNAc(b1-3)[Fuc(a1-2)[GalNAc(a1-3)]Gal(b1-4)GlcNAc(b1-6)]GalNAc
# Method in brief: as §1
# [11] = target: Fuc(a1-3)[Gal(b1-4)]GlcNAc(b1-6)GalNAc
# Method in brief: as §1
# [12] = target: Fuc(a1-3)[Gal(b1-4)]GlcNAc(b1-6)[Gal(b1-3)GlcNAc(b1-3)]Gal(b1-4)Glc
# Method in brief: as §1
# [13] = target: Gal(a1-2)Gal
# Method in brief: as §1
# [14] = target: Gal(a1-3)Gal(b1-4)GlcNAc(b1-2)Man(a1-3)[Gal(a1-3)Gal(b1-4)GlcNAc(b1-2)Man(a1-6)]Man(b1-4)GlcNAc(b1-4)GlcNAc
# Method in brief: as §1
# [15] = target: Gal(a1-3)GalNAc
# Method in brief: as §1
# [16] = target: Gal(a1-4)Gal(b1-4)GlcNAc(b1-2)Man(a1-3)[Gal(a1-4)Gal(b1-4)GlcNAc(b1-2)Man(a1-6)]Man(b1-4)GlcNAc(b1-4)GlcNAc
# Method in brief: as §1
# [17] = target: Gal(b1-3)Gal
# Method in brief: as §1
# [18] = target: Gal(b1-3)Gal(b1-4)GlcNAc
# Method in brief: as §1
# [19] = target: Gal(b1-3)GalNAc(a1-3)[Fuc(a1-2)]Gal(b1-4)Glc
# Method in brief: as §1
# [20] = target: Gal(b1-3)GlcNAc(a1-3)Gal(b1-4)GlcNAc
# Method in brief: as §1
# [21] = target: Gal(b1-3)GlcNAc(b1-2)Man
# Method in brief: as §1
# [22] = target: Gal(b1-3)GlcNAc(b1-2)Man(a1-3)[Gal(b1-3)GlcNAc(b1-2)Man(a1-6)]Man(b1-4)GlcNAc(b1-4)[Fuc(a1-6)]GlcNAc
# Method in brief: as §1
# [23] = target: Gal(b1-3)GlcNAc(b1-2)Man(a1-3)[GlcNAc(b1-4)][Gal(b1-3)GlcNAc(b1-2)Man(a1-6)]Man(b1-4)GlcNAc(b1-4)GlcNAc
# Method in brief: as §1
# [24] = target: Gal(b1-3)GlcNAc(b1-3)Gal(b1-4)GlcNAc(b1-6)[Gal(b1-3)GlcNAc(b1-3)]Gal(b1-4)Glc
# Method in brief: as §1
# [25] = target: Gal(b1-3)GlcNAc(b1-6)Gal(b1-4)GlcNAc
# Method in brief: as §1
# [26] = target: Gal(b1-3)GlcNAc(b1-6)GalNAc
# Method in brief: as §1
# [27] = target: Gal(b1-3)GlcNAc6S
# Method in brief: as §1
# [28] = target: Gal(b1-3)[Neu5Ac(a2-6)]GalNAc
# Method in brief: as §1
# [29] = target: Gal(b1-4)Glc6S
# Method in brief: as §1
# [30] = target: Gal(b1-4)GlcNAc(b1-2)[Gal(b1-4)GlcNAc(b1-6)]Man(a1-6)[GlcNAc(b1-4)][Gal(b1-4)GlcNAc(b1-2)[Gal(b1-4)GlcNAc(b1-4)]Man(a1-3)]Man(b1-4)GlcNAc(b1-4)[Fuc(a1-6)]GlcNAc
# Method in brief: as §1
# [31] = target: Gal(b1-4)GlcNAc(b1-6)Gal(b1-4)GlcNAc
# Method in brief: as §1
# [32] = target: Gal(b1-4)GlcNAc(b1-6)[Gal(b1-4)GlcNAc(b1-3)]GalNAc
# Method in brief: as §1
# [33] = target: Gal3S(b1-3)GalNAc
# Method in brief: as §1
# [34] = target: Gal3S4S(b1-4)GlcNAc
# Method in brief: as §1
# [35] = target: Gal4S6S(b1-4)GlcNAc
# Method in brief: as §1
# [36] = target: Gal6S(b1-3)GlcNAc6S
# Method in brief: as §1
# [37] = target: Gal6S(b1-4)Glc6S
# Method in brief: as §1
# [38] = target: GalNAc(b1-3)Gal(a1-4)Gal(b1-4)GlcNAc
# Method in brief: as §1
# [39] = target: GalNAc3S(b1-4)GlcNAc
# Method in brief: as §1
# [40] = target: Glc(b1-4)Glc
# Method in brief: as §1
# [41] = target: GlcA3S(b1-3)Gal(b1-4)GlcNAc(b1-2)Man
# Method in brief: as §1
# [42] = target: GlcNAc(b1-2)[GlcNAc(b1-6)]Man(a1-6)[GlcNAc(b1-2)Man(a1-3)]Man(b1-4)GlcNAc(b1-4)[Fuc(a1-6)]GlcNAc
# Method in brief: as §1
# [43] = target: GlcNAc(b1-3)Gal(b1-4)GlcNAc(b1-3)Gal(b1-4)GlcNAc(b1-3)Gal(b1-4)GlcNAc(b1-2)Man(a1-3)[GlcNAc(b1-3)Gal(b1-4)GlcNAc(b1-3)Gal(b1-4)GlcNAc(b1-3)Gal(b1-4)GlcNAc(b1-2)Man(a1-6)]Man(b1-4)GlcNAc(b1-4)[Fuc(a1-6)]GlcNAc
# Method in brief: as §1
# [44] = target: GlcNAc(b1-3)[GlcNAc(b1-6)]Gal(b1-4)GlcNAc
# Method in brief: as §1
# [45] = target: GlcNAc(b1-3)[GlcNAc(b1-6)]GalNAc
# Method in brief: as §1
# [46] = target: Man(a1-2)Man(a1-2)Man(a1-6)[Man(a1-3)]Man
# Method in brief: as §1
# [47] = target: Man(a1-3)[Man(a1-6)]Man(a1-6)[Man(a1-3)]Man
# Method in brief: as §1
# [48] = target: Neu5Ac(a2-3)Gal(b1-3)GlcNAc(b1-3)Gal(b1-3)GlcNAc
# Method in brief: as §1
# [49] = target: Neu5Ac(a2-3)Gal(b1-3)[Neu5Ac(a2-6)]GlcNAc(b1-3)[Fuc(a1-3)[Gal(b1-4)]GlcNAc(b1-6)]Gal(b1-4)Glc
# Method in brief: as §1
# [50] = target: Neu5Ac(a2-3)Gal(b1-4)GlcNAc(b1-2)Man(a1-3)[Neu5Ac(a2-6)Gal(b1-4)GlcNAc(b1-2)Man(a1-6)]Man(b1-4)GlcNAc(b1-4)GlcNAc
# Method in brief: as §1
# [51] = target: Neu5Ac(a2-3)Gal(b1-4)GlcNAc(b1-3)Gal
# Method in brief: as §1
# [52] = target: Neu5Ac(a2-3)Gal(b1-4)[Fuc(a1-3)]GlcNAc
# Method in brief: as §1
# [53] = target: Neu5Ac(a2-6)Gal(b1-4)GlcNAc(b1-3)Gal(b1-4)GlcNAc(b1-3)Gal(b1-4)GlcNAc
# Method in brief: as §1
# [54] = target: Neu5Gc(a2-3)Gal(b1-3)GlcNAc
# Method in brief: as §1
# [55] = target: Neu5Gc(a2-3)Gal(b1-3)[Fuc(a1-4)]GlcNAc
# Method in brief: as §1
binder,measurement,setting,value
"Epa1-NP-mutant-Y228A (Candida glabrata), Q6VBJ0 (protein) MILNPALFLNKCVCIYTTLILLLLTNGGYATSSNDISLASKDPTTFPLGCSPDITTPKKGLSMELYSYDFRKKGSYPCWDAAYLDPNYPRTGYKSHRLLAKVDGVTGNINFYYHATKGCTPQLGHLPASYNYPKPLTMTNFTMLLYGYFRPKVTGFHTFTISADDLLFVNFGAGNAFDCCRRDSSADHFGNYQAYAIWGSKTAKDELTVHLDAGVYYPIRLFYNNREADGALSFTFKTESNENTVSDFSEYFFSLDDTEEGCPGLISYDSSCASVKTSKIIGIDYHTETPNENLVPITKTIYHLGIPCTGTTTTPLCGSGFYDPLANKCVTINTSSTSSVTKTTSHTTSKEVSFHSSISSQKTLIPKSIPSPYGPIKSQSIPTEMETSSEISSSEYAFSDVISTPSHSPYTKKHSSLNSSSYTSTVIHSLTSYSISQGIFSTSLSEQNITSKSSTDKFSTATSMSNNITQSSIIISQFSTNNENYTTTSMHTSSDKISTETLNNSISTTTSILFSNSSTILKNNTTIISSDKDTHYHPVNPTIVCSTNKTEIICASITQPSISNSNNHWSSSVLKFNSTTVRSTLPSSAGSNETSINVPFSSSTESNTSTSSTSTSNSKMVRSTLPSSAGSNETSISVPFSSSTESNTSTSSTSTSNSKMVRSTLPSSAGSNETSINVPFSSSTESNTSTSSTSTSNSKTVRSTPFSSAGIIMTSLSQRNNKSASSYASSNSKCYNTADSCRKVHSTPSYLLTSSYTSEGVDYDCSLVSTKLKINDTNCVNNKHTTKSCLKTSVTTTIPTLEIKTARKSSSNTIGLHSYPTSSPNKSISSAPIIGYISSFKTIKTASPSYQTSDLTTITTITSLNNPGSTAVENTHESNDKSRKTSSNDISSKHSVIKETKDAVESSNKSHQTNTLKCSSIIIASSSHNSYESLGGTTLTLTLSKVYSPQNNDTLPFLEISEVNPSRTVLPESSKMMQYLTSTEERNKTARNTIATNIVSISTFHFEGEGNAIRMGYTQLLLMLIGIIVMNIGT",glycan array binding signal (z-score),[1],-0.261
same,glycan array binding signal (z-score),[2],-0.098
same,glycan array binding signal (z-score),[3],-0.023
same,glycan array binding signal (z-score),[4],-0.027
same,glycan array binding signal (z-score),[5],-0.103
same,glycan array binding signal (z-score),[6],-0.325
same,glycan array binding signal (z-score),[7],-0.203
same,glycan array binding signal (z-score),[8],-0.281
same,glycan array binding signal (z-score),[9],0.018
same,glycan array binding signal (z-score),[10],-0.156
same,glycan array binding signal (z-score),[11],-0.289
same,glycan array binding signal (z-score),[12],-0.025
same,glycan array binding signal (z-score),[13],-0.233
same,glycan array binding signal (z-score),[14],-0.232
same,glycan array binding signal (z-score),[15],-0.151
same,glycan array binding signal (z-score),[16],0.054
same,glycan array binding signal (z-score),[17],11.6
same,glycan array binding signal (z-score),[18],10.2
same,glycan array binding signal (z-score),[19],0.088
same,glycan array binding signal (z-score),[20],-0.17
same,glycan array binding signal (z-score),[21],3.19
same,glycan array binding signal (z-score),[22],2.29
same,glycan array binding signal (z-score),[23],2.24
same,glycan array binding signal (z-score),[24],2.26
same,glycan array binding signal (z-score),[25],2.32
same,glycan array binding signal (z-score),[26],-0.142
same,glycan array binding signal (z-score),[27],7.1
same,glycan array binding signal (z-score),[28],0.209
same,glycan array binding signal (z-score),[29],2.93
same,glycan array binding signal (z-score),[30],0.803
same,glycan array binding signal (z-score),[31],2.72
same,glycan array binding signal (z-score),[32],0.637
same,glycan array binding signal (z-score),[33],-0.153
same,glycan array binding signal (z-score),[34],-0.259
same,glycan array binding signal (z-score),[35],-0.16
same,glycan array binding signal (z-score),[36],5.91
same,glycan array binding signal (z-score),[37],4.82
same,glycan array binding signal (z-score),[38],-0.145
same,glycan array binding signal (z-score),[39],-0.321
same,glycan array binding signal (z-score),[40],-0.246
same,glycan array binding signal (z-score),[41],-0.24
same,glycan array binding signal (z-score),[42],0.217
same,glycan array binding signal (z-score),[43],-0.139
same,glycan array binding signal (z-score),[44],-0.235
same,glycan array binding signal (z-score),[45],-0.277
same,glycan array binding signal (z-score),[46],-0.127
same,glycan array binding signal (z-score),[47],-0.287
same,glycan array binding signal (z-score),[48],-0.295
same,glycan array binding signal (z-score),[49],-0.172
same,glycan array binding signal (z-score),[50],-0.237
same,glycan array binding signal (z-score),[51],-0.11
same,glycan array binding signal (z-score),[52],-0.209
same,glycan array binding signal (z-score),[53],-0.307
same,glycan array binding signal (z-score),[54],-0.069
same,glycan array binding signal (z-score),[55],-0.119
